According to PubChem BioAssay (Tox21):
Activity calls are given as the source filed them. The call rests on the fitted dose curve; in most records, active means well fitted curve in the direction sought with a large enough effect in the repeat runs; inconclusive means weak or mixed curves; inactive means flat fitted curve, though single readings scatter.

Experiment: qHTS assay to test for compound auto fluorescence at 535 nm (green) in HEK293 cells (AID 720680)
Settings: green autofluorescence 485/535 nm; series mostly up to 91.3 µM; fluorescence, % of fluorescein: at the top concentration
On the % scale 0 is the no-effect control and ±100 the full control effect.

SMILES	fluorescence, % of fluorescein	outcome
C/C=C/C=C/CCCCCCCO	0.0985% (inactive)	
Cc1cc(OI)c(C(C)C)cc1-c1cc(C(C)C)c(OI)cc1C	-0.0233% [at 46 µM] (inactive)	
CC(C)(C)CC(C)(C)c1ccc(OCCO)cc1		inactive
CC(C)(C)C(=O)O	0.0296% (inactive)	
CCCCC/C(=C\c1ccccc1)CO	0.0235% [at 95.7 µM] (inactive)	
C[N+]1(C)CCC(=C(c2ccccc2)c2ccccc2)CC1	-0.0107% [at 18.6 µM] (inactive)	
CO[C@H]1C=CO[C@@]2(C)Oc3c(C)c(O)c4c(O)c(c5c(c4c3C2=O)=NC2(CCN(CC(C)C)CC2)N=5)NC(=O)/C(C)=C\C=C/[C@H](C)[C@H](O)[C@@H](C)[C@@H](O)[C@@H](C)[C@H](OC(C)=O)[C@@H]1C		inactive
CCC(C)=O	-0.009% (inactive)	
C[N+](C)(C)CCOC(N)=O	0.0089% [at 46 µM] (inactive)	
CN1CCN(CCCN2c3ccccc3Sc3ccc(S(=O)(=O)N(C)C)cc32)CC1	0.046% [at 18.6 µM] (inactive)	
CCCCCC=CCC=CCCCCCCCC(=O)OCC	0.0258% [at 46 µM] (inactive)	
Cc1cc(O)c(C(C)C)cc1Cl		inactive
CCC(Cc1ccccc1)(C(=O)c1ccc(N2CCOCC2)cc1)N(C)C (configuration not stated)	0.013% (inactive)	
CCOC(=O)[C@@H](C)Oc1ccc(Oc2nc3ccc(Cl)cc3o2)cc1	0.0215% (inactive)	
CC(=O)[C@H]1CC[C@H]2[C@@H]3C[C@H](C)C4=CC(=O)CC[C@]4(C)[C@H]3[C@@H](O)C[C@]12C	0.123% [at 18.6 µM] (inactive)	
CNCCCC1c2ccccc2C=Cc2ccccc21	0.0057% [at 18.6 µM] (inactive)	
CC(=O)CC(c1ccc([N+](=O)[O-])cc1)c1c(O)c2ccccc2oc1=O (configuration not stated)	0.0049% [at 18.6 µM] (inactive)	
